The list is not random: actives were taken first. Their share in the collection is about 3.3%.
D3 antag – D3 dopamine receptor (human) antagonism; P35462; D3R cells, DiscoveRx beta-arrestin luminescence, antagonist mode; active compounds read low; max response, negative = inhibition, %; 2.5% of 360,000 active; AID 652054; in the data active means max response below about -50%; inconclusive means no clear call, values can overlap the other calls; further: on the % scale 0 is the no-effect control and ±100 the full control effect
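Cells expressing the human receptor were seeded at 1500 cells/well, incubated overnight at 37 degrees C in 5% CO2, then exposed to library compounds with dopamine controls for 90 minutes at 37 degrees C before luminescent detection.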
PI5P4K alpha inh – blocks human PI5P4K alpha kinase activity. max response, %. P48426. AID 652105. 1.2% of 330,000 active. PI5P4Kalpha enzyme, ADP-Glo luminescence, 60 min; active compounds read low; active means max response of -50% or lower; inconclusive means between -30% and -50%; inactive means -30% or higher; further: value at the top dose of about 77 µM; on the % scale 0 is the no-effect control and ±100 the full control effect
Target sequence (P48426 whole entry, looked up): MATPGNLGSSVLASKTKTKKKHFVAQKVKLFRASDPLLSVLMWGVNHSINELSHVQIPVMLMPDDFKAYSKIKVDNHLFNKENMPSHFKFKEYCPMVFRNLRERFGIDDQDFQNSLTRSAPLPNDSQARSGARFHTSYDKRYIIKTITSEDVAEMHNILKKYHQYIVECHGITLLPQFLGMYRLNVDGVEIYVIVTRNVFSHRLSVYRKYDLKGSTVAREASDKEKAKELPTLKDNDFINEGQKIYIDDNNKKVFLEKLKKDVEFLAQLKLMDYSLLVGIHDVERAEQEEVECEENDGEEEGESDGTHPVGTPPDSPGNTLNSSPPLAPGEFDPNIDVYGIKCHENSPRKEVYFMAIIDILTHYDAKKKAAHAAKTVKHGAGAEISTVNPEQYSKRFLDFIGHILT
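qHTS, 1536-well: enzyme/substrate mix, compound by pin tool, 5 microM ATP final; RT 60 min; ADP-Glo reagents 1 (45 min) then 2 (30 min); luminescence.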
LDHA inh – inhibitors of human lactate dehydrogenase A; P00338; purified LDHA, NADH/diaphorase-resazurin fluorescence; active compounds read low; 0.15% of 480,000 active; activity change, % (values are at about 110 or 230 µM); in the data active means activity change below about -30%; inconclusive means mostly about -25% to -30%;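 further: plate controls were DMSO wells for no effect and wells without enzyme for full effect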
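Remaining NADH was detected by diaphorase (0.133 mg/mL) converting 37 µM resazurin to fluorescent resorufin, read at 0 and 20 minutes. The preceding 5-minute room-temperature reaction used 2 nM LDHA, 0.2 mM sodium pyruvate and 0.06 mM NADH at pH 7.4.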
DRD3 agonist – agonists of human D3 dopamine receptor | 0.58% of 410,000 active | max activation, % | D3R DiscoveRx beta-arrestin cells, luminescence, 90 min | P35462; in the data active means max activation above about 30%; further: 0% is about no effect
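Agonist-mode cell screen: cells plated at 1500/well and incubated overnight at 37 °C, then exposed to library compounds for 90 min at 37 °C. Detection reagent was added for 30–60 min at room temperature, and luminescence was read.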
PI4K2A block – blocks human PI4K2A kinase activity; Q9BTU6; purified PI4K2A, ADP-Glo luminescence, 1 h; active compounds read low; activity change, negative = inhibition, % at 76.9 µM; 0.13% of 420,000 active; AID 1346378; in the data active means activity change below about -50%; inconclusive means mostly about -30% to -49%;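 further: -100% = wells without enzyme as full effect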
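PI4K2A activity was measured by ADP-Glo luminescence: enzyme (4 ug/mL stock) and phosphatidylinositol (1.2 mM stock) in Tris pH 7.5/MgCl2/EGTA/Triton X-100 buffer were reacted with ATP (300 microM stock) for one hour at ambient temperature.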
Active calls of the source: *; ? = inconclusive; · = not tested or not shown.

SMILES | D3 antag | PI5P4K alpha inh | LDHA inh | DRD3 agonist | PI4K2A block
CCCCN1CCC(O)(c2ccccc2)C(C(=O)c2ccccc2)C1 (configuration not stated) | -65* | -8 | -2 | -10 | 7
CN1C(=O)/C(=C\c2ccc(N3CCCCC3)o2)C(=O)NC1=S | ? | -3 | 2 | -5 | 1
C=C1C(=O)O[C@H]2C[C@@H](C)[C@@H]3C=CC(=O)[C@@]3(C)C[C@H]12 | -66* | 1 | -9 | -3 | -11
CCCN1CCO[C@@H]2c3cc(O)ccc3OC[C@H]21 | 28 | -1 | 5 | 146* | -2
Cc1cccc(N2C(=O)NC(=O)/C(=C/c3ccc([N+](=O)[O-])o3)C2=O)c1 | 8 | -78* | 14 | 16 | -13
Cc1c(-c2ccccc2)c(=O)oc2ccc(OC(=O)N(C)C)cc12 | · | · | 18 | · | ·
CCC(C)N1C(=O)/C(=C\c2ccc(N3CCCCCC3)cc2)C(=O)NC1=S (configuration not stated) | -23 | -58* | -2 | 2 | -10
Cc1[nH]nc2c1C(c1ccc3c(c1)OCO3)SCC(=O)N2 (configuration not stated) | · | · | -20 | · | ·
C=C1C(=O)O[C@@H]2C[C@@H](C)[C@@H]3C=CC(=O)[C@@]3(C)[C@@H](OC(=O)CC(=O)O[C@H]3[C@@H]4C(=C)C(=O)O[C@@H]4C[C@@H](C)[C@@H]4C=CC(=O)[C@]43C)[C@H]12 | -110* | -66* | 3 | -32 | -70*
C=C1C(=O)O[C@H]2[C@H]1[C@H](OC(=O)CC(=O)O[C@@H]1C[C@@H](C)[C@@H]3C=CC(=O)[C@@]3(C)[C@H]3OC(=O)C(=C)[C@H]13)C[C@@H](C)[C@H]1C=CC(=O)[C@]12C | -13 | -17 | -1 | -5 | ?
CN(C)CCN=Cc1c(O)n(C2CCCCCC2)c(=O)[nH]c1=O | 4 | -2 | -6 | 5 | 1
Cn1c(O)c(C=NCCCN2CCCC2=O)c(=O)n(C)c1=O | -65* | · | -7 | 0 | 7
COc1ccc(C(=O)C2CCCN(Cc3ccc(F)cc3F)C2)cc1F (configuration not stated) | -29 | 0 | 1 | -11 | 2
CN1CC2(Cc3c1ccc1ccccc31)C(=O)NC(=O)N(C(C)(C)C)C2=O (configuration not stated) | · | · | -17 | · | ·
NC1CCc2cc(O)c(O)cc2C1 (configuration not stated) | 59 | -24 | 19 | 141* | -1
C#CCN1CCN(Cc2ccc(OC)c(OC)c2)CC1 | · | · | -9 | · | ·
CCN(CC)C(=O)N[C@H]1C[C@@H]2c3cccc4[nH]cc(c34)C[C@H]2N(C)C1 | -4 | -75* | -14 | 79* | -22
CN1C(=O)C(=Cc2cn(CC#N)c3ccccc23)C(=O)N(C)C1=O | 18 | ? | -1 | 6 | -15
C[N+]12CCC(CC1)C(C(O)(c1ccccc1)c1cccs1)C2 (configuration not stated) | -5 | · | -36* | 5 | 0
O=C(CCn1ccc2cc(S(=O)(=O)N3CCCCCC3)ccc21)N1CCC2(CC1)OCCO2 | · | · | 7 | · | ·
C=CCn1c(O)c(C(C)=NCCN2CCCCC2)c(=O)[nH]c1=O | -65* | · | -10 | -6 | 2
COc1ccccc1CN1CCCC(C(=O)c2ccccc2OC)C1 (configuration not stated) | -59* | 3 | 0 | -24 | 5
O=C1C(c2ccccc2)=C(N2CC2)c2ccccc21 | -24 | 0 | -8 | -26 | 3
O=C(Cc1c[nH]c2ccccc12)N1CCN(C(c2ccccc2)c2ccccc2)CC1 | · | · | -2 | · | ·
CN(C)C1C(=O)C(C(N)=O)=C(O)C2(O)C(=O)C3=C(O)c4c(O)cccc4C(C)(O)C3C(O)C12 (configuration not stated) | 8 | -54* | -6 | 18 | -17
SMILES | D3 antag | PI5P4K alpha inh | LDHA inh | DRD3 agonist | PI4K2A block
CN(Cc1cccs1)C(=O)CCl | · | · | 5 | · | ·
Cc1c(CC(=O)N2CCN(CCc3ccccn3)CC2)c(=O)oc2cc(O)ccc12 | · | · | 2 | · | ·
COc1ccc(OC)c(N2C(=O)/C(=C/c3ccco3)C(=O)NC2=S)c1 | -12 | -86* | -7 | 9 | ?
Cc1c(-c2ccc(Cl)cc2)c(=O)oc2ccc(OC(=O)N(C)C)cc12 | · | · | 0 | · | ·
O=C(c1ccccc1)N1CCN(C/C=C/c2ccccc2)CC1 | · | · | 0 | · | ·
CCN1CCN(CC(c2ccccc2)c2ccccc2)CC1 | -28 | -6 | -19 | -10 | 3
N[C@H](CO)Cc1ccc(O)cc1 | · | · | 3 | · | ·
COc1cc(N2CCOCC2)ccc1/C=C1\C(=O)NC(=O)N(Cc2ccc3c(c2)OCO3)C1=O | 5 | ? | -16 | 4 | -7
COC(=O)c1ccccc1N=Cc1c(O)[nH]c(=O)[nH]c1=O | -4 | 3 | -4 | 0 | -1
CCCCOC(=O)C1=C(N)OC2=C(C(=O)CCC2)[C@]12C(=O)N(C)c1ccccc12 | -54* | 2 | 6 | 8 | 4
CC12CN3CN(C1)CC(C)(C3)C2=O | · | · | 0 | · | ·
C=CCN1C(=O)NC(=O)/C(=C/C=C/c2ccccc2)C1=O | -1 | ? | -3 | 2 | -8
Cc1ccsc1/C=C1\C(=O)NC(=S)N(C)C1=O | ? | -84* | -1 | -11 | -22
O=C(N/N=C/c1c(O)n(CCC2=CCCCC2)c(=O)[nH]c1=O)c1ccccc1 | -68* | -60* | -2 | -5 | 0
COc1ccccc1N1CCN(Cc2cccc(Br)c2)CC1 | -100* | 3 | -8 | -21 | 0
COc1cc(/C=C2\C(=O)NC(=O)N(c3ccccc3)C2=O)cc(OC)c1O | 20 | · | 53 | -5 | -20
CC12CC1(C)C(=O)N(c1cc(Cl)cc(Cl)c1)C2=O (configuration not stated) | -56* | 4 | -2 | 1 | -2
O=C(Cc1n[nH]c(=O)c2ccccc12)N1CCN(CC(F)(F)F)CC1 | · | · | -3 | · | ·
COc1ccc(C(CNC(=O)Cc2ccc(Cl)c(Cl)c2)N2CCCCC2)cc1 (configuration not stated) | -67* | -1 | -7 | -34 | 4
CC(C)c1ccccc1OCC(=O)N1CCN(Cc2nc(N)c3ccccc3n2)CC1 | · | · | -5 | · | ·
C=C1C(=O)O[C@@H]2C[C@@H](C)[C@@H]3C4OC4C(=O)[C@@]3(C)[C@@H](O)[C@H]12 (some centres not stated) | -91* | 3 | -6 | -22 | -4
COc1ccc(C)cc1CCNCc1ccc(C)s1 | · | · | -4 | · | ·
CCC1(c2ccccc2)C(=O)NC(=O)NC1=O | -116* | 0 | -12 | -7 | -5
c1ccc2[nH]c(CCNC3CCCCC3)nc2c1 | -53* | · | -1 | -4 | 0
